ssDAF12 agonist – S. stercoralis DAF-12 activation, primary screen | HEK293 ssDAF-12/GRIP1 lit1-tk-luc reporter, luminescence; % of 3 µM dafachronic acid response | activation, % at 6.8 µM | 370,000 tested, 1% active | AID 652126;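 active = activation above the mean over all tested compounds plus 3 SD, cut at about 0.9% in these data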;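 note: 0% = DMSO-only wells and 100% = 3 µM delta7-dafachronic acid wells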
SMARCA2 act – SMARCA2 function activation, primary screen. AID 652017. 370,000 tested, 1% active. MG213 cells, MMTV-luciferase reporter, dexamethasone, overnight. activation, % at 9.1 µM; in the data active = activation above about 7.8%;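 note: 0% = vehicle wells and 100% = reference activator wells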
DAX1 inh-1 – inhibits human nuclear receptor DAX1 | P51843 | HEK293 Gal4-DAX1 luciferase reporter, luminescence | inhibition, % at 6.75 µM | 340,000 tested, 0.99% active | AID 504766;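 active = inhibition above the mean over all tested compounds plus 3 SD, cut at about 4.2% in these data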;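 note: 0% = DAX1-transfected cells with DMSO and 100% = empty-vector control cells with DMSO; inhibition shows as a rise in luminescence from relieved DAX1 repression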
Target sequence (P51843 207-470 limits assumed): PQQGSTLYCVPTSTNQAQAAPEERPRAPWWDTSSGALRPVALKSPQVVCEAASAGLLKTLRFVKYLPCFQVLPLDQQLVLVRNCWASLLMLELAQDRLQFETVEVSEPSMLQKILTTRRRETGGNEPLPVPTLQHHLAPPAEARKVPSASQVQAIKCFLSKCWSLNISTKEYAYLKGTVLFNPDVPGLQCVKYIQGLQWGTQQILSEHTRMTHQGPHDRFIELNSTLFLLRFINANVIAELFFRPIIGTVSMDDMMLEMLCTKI
DAX1 inh-2 – inhibitors of DAX1 repression of SF-1 activated StAR promoter; HEK293T StAR-luciferase reporter, SF-1/DAX-1 repression relief; AID 652010; inhibition, % at 6.8 µM; 370,000 tested, 1.1% active;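 active = inhibition above the mean over all tested compounds plus 3 SD, cut at about 3.6% in these data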;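 note: 0% = DAX-1 cells with DMSO and 100% = cells lacking DAX-1 with DMSO; higher inhibition means more luminescence from relief of DAX-1 repression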
hgDAF-12 ag – activates the H. glycines DAF-12 receptor ligand-binding domain | HEK293 GAL4-hgDAF12 UAS-luciferase reporter, agonist luminescence; normalized to butyrate control | activation, % at 6.8 µM | 370,000 tested, 1.8% active;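 active = activation above a cutoff set at the mean of all screened compounds plus 3 SD, cut at about 10% in these data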;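 note: 0% = DMSO wells and 100% = sodium butyrate wells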
hcDAF12 agonist – H. contortus DAF-12 activation, primary screen. HEK293 hcDAF-12 lit1-tk-luc reporter, luminescence; 0% DMSO, 100% Δ7-dafachronic acid. activation, % at 6.8 µM. 370,000 tested, 1.4% active. AID 652067;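 active = activation above the mean of all tested compounds plus 3 SD, cut at about 5.5% in these data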;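 note: 100% = response to 3 µM Δ7-dafachronic acid high control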
SMARCA2 act conf – confirmation of SMARCA2 (BRM) function activators; shares compounds with SMARCA2 act; MG213 cells, MMTV-luciferase with dexamethasone, luminescence, overnight; MG213 cells expressing E1A, Rb sequestered; DMSO wells 0%, reference activator 100%; activation, % at 9.1 µM; 3,500 tested, 30% active; AID 652260;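 active = activation above its plate's cutoff, the mean activation of tested wells plus 3 SD, cut at about 7.9% in these data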
VP16 Luc act – counter-screen for SMARCA2 activators: GAL4-VP16 luciferase reporter activation | shares compounds with SMARCA2 act | HEK293 GAL4-VP16 pG5luc reporter, luciferase luminescence; scaled: DMSO wells 0%, SAHA wells 100% | activation, % at 9.1 µM | 3,500 tested, 41% active | AID 686939;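 active = activation above the solvent-only control well mean plus 3 SD, averaged across control plates, cut at about 5.2% in these data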
* = called active by the depositor; x = not tested or not shown. Rows were chosen to be rich in hits. Some 4.8% of all compounds tested hit in one or more screens of this group.

SMILES	ssDAF12 agonist	SMARCA2 act	DAX1 inh-1	DAX1 inh-2	hgDAF-12 ag	hcDAF12 agonist	SMARCA2 act conf	VP16 Luc act
N/C(=N\OC(=O)Cc1ccc(Cl)cc1)c1ccccn1	-0.7	5.0	1.0	0.1	9.3	3.4	x	x
Cc1ccc2c(c1)C1CN(C)CCC1N2S(=O)(=O)c1cc(C(F)(F)F)ccc1Cl (configuration not stated)	-0.5	-2.9	-0.3	-0.9	-1.2	-2.2	x	x
CC1(C)CC(=O)C/C(=N\NC(=O)Cc2ccccc2)C1	-0.7	10.1*	-1.2	-0.3	-0.4	-2.6	1.2	0.9
O=C(O)c1c(Cl)nc2ccccn12	-1.3	-1.1	-1.6	-0.7	1.6	-0.5	x	x
O=C(COc1ccccc1/C=C\c1[nH]c(=O)[nH]c(=O)c1[N+](=O)[O-])Nc1ccccc1	-0.7	10.7*	1.8	1.8	9.8	2.4	13.5*	2.1
Cc1ccc(Cn2nnnc2CN2CCC(O)(c3ccc(F)cc3)CC2)cc1	-2.0	10.6*	-1.1	-1.3	-0.9	-0.7	-3.3	-1.7
Cc1cccc(CC(=O)Nc2ccc(C(=O)N3CCCCC3)cc2)c1	-0.8	-3.6	-0.1	1.9	2.5	-0.6	x	x
CC(C)(C)NC(=O)CCn1nc(-c2ccc(Cl)cc2)c2ccccc2c1=O	x	x	-0.3	x	x	x	x	x
COc1ccc(-c2csc3nc(C)n(-n4cccc4)c(=O)c23)cc1OC	-0.5	9.1*	-1.1	-0.4	-0.8	0.0	-1.8	1.9
C=CCc1ccccc1OCC(O)CNC(C)C (configuration not stated)	-0.1	0.3	-0.3	0.7	-1.2	-0.8	x	x
COc1ccc(-n2ncc3c2CC(C)(C)CC3NC(=O)Cc2nonc2C)cc1 (configuration not stated)	-0.9	8.0*	-0.4	-0.2	-1.6	-1.2	2.0	0.1
Nc1ccc(S(N)(=O)=O)cc1	-1.7	-4.1	1.7	-0.6	-1.0	-1.5	x	x
CN(C)CCCN1C(=O)c2cccc3c(Br)ccc(c23)C1=O	-0.6	9.2*	0.3	0.5	0.8	0.9	34.8*	0.4
CN=c1scc(C)n1/N=C/c1ccc(O)cc1	0.1	5.5	3.4	2.5	1.8	1.5	x	x
CCOc1ccc2nc(SCC#N)c(C#N)cc2c1	-1.4	8.8*	-0.4	-0.6	-2.9	-2.7	7.8*	6.6*
CC(=O)N/C(N)=N/c1nc2cc(C)ccc2o1	0.9	8.9*	1.8	2.3	10.6*	3.5	5.7	9.6*
Cc1cccc(NC(=O)c2ccc([N+](=O)[O-])o2)n1	-0.8	11.4*	-2.2	-2.5	-2.2	-0.6	15.1*	2.8
O=C(N/N=C/c1ccsc1)c1cc(-c2ccncc2)nc2ccccc12	0.0	-3.2	0.7	-1.9	-0.2	1.6	x	x
O=C(CCCN1C(=O)S/C(=C\C=C\c2ccccc2)C1=O)Nc1ccc(C(=O)O)cc1	-0.7	8.5*	1.3	0.8	5.0	0.4	5.0	1.9
O=C(O)CCCNS(=O)(=O)c1ccc(F)cc1	-1.1	8.8*	0.1	-0.2	-1.1	-0.7	4.7	-0.3
CCOc1cccc(/C=C/c2ccc3cccc(O)c3n2)c1O	0.0	12.0*	1.6	0.1	10.5*	5.8*	12.2*	17.9*
CCOc1ccccc1N(C(=O)c1ccco1)C(C(=O)NC1CCCC1)c1cccnc1 (configuration not stated)	-1.3	0.1	-1.2	0.3	-0.9	3.6	x	x
CCN(CC)CCNc1ccc(CO)c2oc3cc(Cl)ccc3c(=O)c12	-0.5	18.2*	1.2	2.0	-0.4	0.3	28.7*	0.7

Compound activity deposited in PubChem by The Scripps Research Institute Molecular Screening Center.
